Results on 1 sequence are retold here after paper PMC7862700, “An all-to-all approach to the identification of sequence-specific readers for epigenetic DNA modifications on cytosine”.

What all share (assay): DAPPL (digital affinity profiling via proximity ligation, sequencing); 10 mM Tris-HCl pH 7.5, 50 mM NaCl, 1 mM DTT, 4% glycerol, room temperature, 30 min; GST-TFs on glutathione beads, 16-mer random dsDNA library, 0.1% formaldehyde crosslink after washing; high values mean tight binding
The target of one assay is T1, FEV (Homo sapiens, UniProt Q99581 1-238).
T1 sequence: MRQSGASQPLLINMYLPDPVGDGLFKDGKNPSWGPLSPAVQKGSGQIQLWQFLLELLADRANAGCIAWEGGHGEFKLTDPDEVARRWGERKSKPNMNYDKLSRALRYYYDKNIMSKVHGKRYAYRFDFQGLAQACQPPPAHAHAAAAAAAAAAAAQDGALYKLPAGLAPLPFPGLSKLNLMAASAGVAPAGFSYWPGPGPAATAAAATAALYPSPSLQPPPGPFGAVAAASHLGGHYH
Conditions: protein: recombinant; tags: N-terminal GST; dsDNA, one strand shown. The method in brief:
(§1)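 Beads coated with glutathione captured GST-fused human transcription factors that had been expressed in yeast, and the factors were then given DNA barcodes and pooled with a tag-only sample. The pools were incubated with 200 nmole of a random double-stranded 16-mer DNA library in Tris/NaCl/DTT/glycerol buffer for 30 min at room temperature, washed, crosslinked with 0.1% formaldehyde and proximity-ligated with BsaI/T4 ligase at 37 °C for 1 h. PCR amplification and Illumina NextSeq500 sequencing came last. Binding signal is each hexamer's read frequency for a factor divided by its frequency for the tag-only sample.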

The target in another assay is ETV5 (Homo sapiens, UniProt P41161 1-510). Conditions: protein: recombinant; tags: N-terminal GST; dsDNA, one strand shown. The method in brief: as §1
ETV5, sequence (P41161 whole entry): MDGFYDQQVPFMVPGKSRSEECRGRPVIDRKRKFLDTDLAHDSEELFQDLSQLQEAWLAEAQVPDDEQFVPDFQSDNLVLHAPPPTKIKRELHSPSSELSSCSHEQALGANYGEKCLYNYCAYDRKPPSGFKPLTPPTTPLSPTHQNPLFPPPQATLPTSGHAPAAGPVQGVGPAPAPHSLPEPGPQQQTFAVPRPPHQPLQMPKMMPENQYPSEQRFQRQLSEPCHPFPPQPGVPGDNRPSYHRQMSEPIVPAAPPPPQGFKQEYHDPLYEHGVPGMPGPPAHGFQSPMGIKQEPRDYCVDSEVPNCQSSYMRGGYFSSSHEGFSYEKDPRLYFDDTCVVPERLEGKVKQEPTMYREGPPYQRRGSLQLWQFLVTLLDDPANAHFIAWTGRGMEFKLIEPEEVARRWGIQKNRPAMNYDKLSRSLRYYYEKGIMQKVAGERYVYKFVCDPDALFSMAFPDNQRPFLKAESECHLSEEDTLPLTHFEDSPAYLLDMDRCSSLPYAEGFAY
Another assay concerns the target HSF1 (Homo sapiens, UniProt Q00613 1-529). Conditions: protein: recombinant; tags: N-terminal GST; chain copies: 3; dsDNA, one strand shown. The procedure, abridged:
as §1

For another assay, the target named is T2, SPIC (Homo sapiens, UniProt Q8N5J4 1-248).
T2 sequence: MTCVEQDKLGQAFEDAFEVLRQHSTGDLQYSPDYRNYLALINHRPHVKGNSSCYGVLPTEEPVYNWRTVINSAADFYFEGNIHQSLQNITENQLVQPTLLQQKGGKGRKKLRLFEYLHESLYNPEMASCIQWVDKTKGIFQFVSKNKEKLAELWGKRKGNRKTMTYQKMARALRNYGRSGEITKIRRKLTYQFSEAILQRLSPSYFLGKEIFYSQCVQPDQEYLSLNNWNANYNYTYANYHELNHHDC
The note with it: protein: recombinant; tags: N-terminal GST; dsDNA, one strand shown. The procedure, abridged:
as §1

Another assay concerns the target ELF4 (Homo sapiens, UniProt Q99607 1-663). The note with it: protein: recombinant; tags: N-terminal GST; dsDNA, one strand shown. The procedure, abridged: as §1
The next assay has as its target T3, ELK4 (Homo sapiens, UniProt P28324-2 1-405).
T3 sequence: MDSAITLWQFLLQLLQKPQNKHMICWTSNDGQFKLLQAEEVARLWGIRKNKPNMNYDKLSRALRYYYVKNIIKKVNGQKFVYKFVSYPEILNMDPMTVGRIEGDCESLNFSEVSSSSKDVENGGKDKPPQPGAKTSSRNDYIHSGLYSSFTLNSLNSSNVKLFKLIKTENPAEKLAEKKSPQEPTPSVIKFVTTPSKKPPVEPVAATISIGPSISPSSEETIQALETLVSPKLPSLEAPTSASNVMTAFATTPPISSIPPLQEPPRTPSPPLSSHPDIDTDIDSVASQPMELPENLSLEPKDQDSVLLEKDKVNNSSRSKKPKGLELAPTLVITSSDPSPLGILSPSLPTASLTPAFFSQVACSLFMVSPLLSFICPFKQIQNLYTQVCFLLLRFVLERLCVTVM
Conditions: protein: recombinant; tags: N-terminal GST; dsDNA, one strand shown. The procedure, abridged:
as §1

The next assay concerns the target T4, ETV2 (Homo sapiens, UniProt O00321 1-342).
T4 sequence: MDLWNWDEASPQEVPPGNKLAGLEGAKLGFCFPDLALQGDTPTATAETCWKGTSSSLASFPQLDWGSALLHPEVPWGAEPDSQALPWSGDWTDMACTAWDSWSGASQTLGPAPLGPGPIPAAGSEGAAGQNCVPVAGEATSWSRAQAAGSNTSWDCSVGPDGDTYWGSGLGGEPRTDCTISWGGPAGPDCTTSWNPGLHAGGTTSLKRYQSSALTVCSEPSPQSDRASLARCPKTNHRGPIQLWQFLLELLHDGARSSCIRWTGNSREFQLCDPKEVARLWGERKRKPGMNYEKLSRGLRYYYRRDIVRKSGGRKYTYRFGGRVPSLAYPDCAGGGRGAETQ
Conditions: protein: recombinant; tags: N-terminal GST; dsDNA, one strand shown. The procedure, abridged: as §1

A further assay deals with T5, ELF3 (Homo sapiens, UniProt P78545 1-371).
T5 sequence: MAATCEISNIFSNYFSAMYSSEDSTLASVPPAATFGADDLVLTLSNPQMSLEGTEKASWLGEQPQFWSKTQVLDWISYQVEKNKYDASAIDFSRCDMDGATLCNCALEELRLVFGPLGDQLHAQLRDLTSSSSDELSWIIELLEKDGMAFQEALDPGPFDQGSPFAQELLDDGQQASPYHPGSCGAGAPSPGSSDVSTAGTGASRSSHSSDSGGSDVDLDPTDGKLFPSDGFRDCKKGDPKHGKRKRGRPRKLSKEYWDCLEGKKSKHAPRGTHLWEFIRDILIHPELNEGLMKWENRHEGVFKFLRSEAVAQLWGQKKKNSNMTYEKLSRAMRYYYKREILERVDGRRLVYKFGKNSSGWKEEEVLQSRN
The note with it: protein: recombinant; tags: N-terminal GST; dsDNA, one strand shown. The method in brief:
as §1

A further assay concerns the target CRX (Homo sapiens, UniProt O43186 1-299). The note with it: protein: recombinant; tags: N-terminal GST; dsDNA, one strand shown. The procedure, abridged: as §1
The target in another assay is ETV1 (Homo sapiens, UniProt P50549 1-477). Conditions: protein: recombinant; tags: N-terminal GST; dsDNA, one strand shown. The method in brief: as §1
ETV1, sequence (P50549 whole entry): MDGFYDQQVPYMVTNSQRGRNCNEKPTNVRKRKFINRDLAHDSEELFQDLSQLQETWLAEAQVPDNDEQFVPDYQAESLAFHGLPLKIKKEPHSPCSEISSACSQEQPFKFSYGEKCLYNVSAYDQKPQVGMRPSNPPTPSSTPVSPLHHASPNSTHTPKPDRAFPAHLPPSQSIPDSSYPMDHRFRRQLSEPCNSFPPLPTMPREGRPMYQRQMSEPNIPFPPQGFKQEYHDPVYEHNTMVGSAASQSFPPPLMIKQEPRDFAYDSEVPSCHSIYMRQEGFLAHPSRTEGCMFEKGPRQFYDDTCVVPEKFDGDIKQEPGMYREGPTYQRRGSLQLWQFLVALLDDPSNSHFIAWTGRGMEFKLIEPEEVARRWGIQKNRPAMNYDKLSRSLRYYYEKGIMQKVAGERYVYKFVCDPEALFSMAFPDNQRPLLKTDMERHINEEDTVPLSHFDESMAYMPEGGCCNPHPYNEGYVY
Another assay addresses T6, ERF (Homo sapiens, UniProt P50548 1-548).
T6 sequence: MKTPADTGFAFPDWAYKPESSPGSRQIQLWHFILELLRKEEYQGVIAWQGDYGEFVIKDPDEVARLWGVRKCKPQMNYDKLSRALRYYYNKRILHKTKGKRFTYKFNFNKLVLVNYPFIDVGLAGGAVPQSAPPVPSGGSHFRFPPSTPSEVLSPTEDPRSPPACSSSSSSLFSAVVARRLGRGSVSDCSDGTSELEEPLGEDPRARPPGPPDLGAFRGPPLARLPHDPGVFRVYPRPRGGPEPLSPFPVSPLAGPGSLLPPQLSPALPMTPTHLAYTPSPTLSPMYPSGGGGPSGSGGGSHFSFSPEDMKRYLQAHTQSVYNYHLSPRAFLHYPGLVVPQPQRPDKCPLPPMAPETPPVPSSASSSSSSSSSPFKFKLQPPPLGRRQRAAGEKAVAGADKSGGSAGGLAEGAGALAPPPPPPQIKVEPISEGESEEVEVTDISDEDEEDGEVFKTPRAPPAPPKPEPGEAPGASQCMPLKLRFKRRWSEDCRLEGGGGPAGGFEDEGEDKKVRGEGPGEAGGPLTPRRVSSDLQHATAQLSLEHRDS
The note with it: protein: recombinant; tags: N-terminal GST; dsDNA, one strand shown. The procedure, abridged: as §1

The next assay addresses T7, ETV3L (Homo sapiens, UniProt Q6ZN32 1-361).
T7 sequence: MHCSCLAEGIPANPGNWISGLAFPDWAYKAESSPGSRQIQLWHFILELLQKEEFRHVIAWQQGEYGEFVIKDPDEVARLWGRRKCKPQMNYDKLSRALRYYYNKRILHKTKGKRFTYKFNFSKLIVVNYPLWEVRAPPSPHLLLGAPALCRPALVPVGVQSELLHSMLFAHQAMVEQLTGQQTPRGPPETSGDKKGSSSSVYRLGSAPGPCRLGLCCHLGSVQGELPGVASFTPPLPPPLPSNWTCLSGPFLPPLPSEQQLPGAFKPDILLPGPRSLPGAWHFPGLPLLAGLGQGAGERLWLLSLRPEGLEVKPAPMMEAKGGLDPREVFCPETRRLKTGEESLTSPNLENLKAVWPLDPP
The note with it: protein: recombinant; tags: N-terminal GST; dsDNA, one strand shown. The method in brief: as §1

The next assay has as its target T8, ETS2 (Homo sapiens, UniProt P15036 1-469).
T8 sequence: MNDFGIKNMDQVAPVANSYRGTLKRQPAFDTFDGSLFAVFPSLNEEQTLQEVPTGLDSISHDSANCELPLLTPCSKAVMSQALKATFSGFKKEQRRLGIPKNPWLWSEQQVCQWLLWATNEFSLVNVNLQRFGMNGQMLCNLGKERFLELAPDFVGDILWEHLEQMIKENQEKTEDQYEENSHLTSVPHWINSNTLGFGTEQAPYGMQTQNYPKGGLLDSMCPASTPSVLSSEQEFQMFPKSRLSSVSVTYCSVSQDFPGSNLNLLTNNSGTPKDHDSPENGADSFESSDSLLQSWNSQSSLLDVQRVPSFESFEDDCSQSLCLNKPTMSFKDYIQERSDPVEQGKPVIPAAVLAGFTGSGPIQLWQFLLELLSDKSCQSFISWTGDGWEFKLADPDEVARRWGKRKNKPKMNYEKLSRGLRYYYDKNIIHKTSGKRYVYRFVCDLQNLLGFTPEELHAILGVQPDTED
The note with it: protein: recombinant; tags: N-terminal GST; dsDNA, one strand shown. The procedure, abridged:
as §1

In another assay the target is T9, SPDEF (Homo sapiens, UniProt O95238 1-335).
T9 sequence: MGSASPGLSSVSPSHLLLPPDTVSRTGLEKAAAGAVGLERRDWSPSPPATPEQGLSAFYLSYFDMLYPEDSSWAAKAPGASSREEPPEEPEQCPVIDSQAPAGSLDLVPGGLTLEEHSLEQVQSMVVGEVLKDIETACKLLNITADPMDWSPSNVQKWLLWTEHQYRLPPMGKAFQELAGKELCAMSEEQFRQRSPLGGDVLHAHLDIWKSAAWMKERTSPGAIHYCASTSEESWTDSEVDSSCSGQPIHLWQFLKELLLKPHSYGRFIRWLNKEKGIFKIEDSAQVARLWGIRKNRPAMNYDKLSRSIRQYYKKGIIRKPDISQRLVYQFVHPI
Conditions: protein: recombinant; tags: N-terminal GST; dsDNA, one strand shown. The procedure, abridged:
as §1

In the next assay the target is T10, ETV7 (Homo sapiens, UniProt Q9Y603 1-341).
T10 sequence: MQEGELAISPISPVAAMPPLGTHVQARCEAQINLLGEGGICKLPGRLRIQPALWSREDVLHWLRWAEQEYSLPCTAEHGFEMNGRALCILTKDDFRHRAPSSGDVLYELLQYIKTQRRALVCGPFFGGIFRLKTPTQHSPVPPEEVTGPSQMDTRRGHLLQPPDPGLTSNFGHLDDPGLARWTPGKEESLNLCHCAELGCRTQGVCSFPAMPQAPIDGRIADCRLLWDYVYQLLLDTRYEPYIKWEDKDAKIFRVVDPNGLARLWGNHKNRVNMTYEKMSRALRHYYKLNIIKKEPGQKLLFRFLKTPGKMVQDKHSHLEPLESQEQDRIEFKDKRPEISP
Conditions: protein: recombinant; tags: N-terminal GST; dsDNA, one strand shown. The procedure, abridged:
as §1

For the next assay, the target named is T11, ELF5 (Homo sapiens, UniProt Q9UKW6-2 1-255).
T11 sequence: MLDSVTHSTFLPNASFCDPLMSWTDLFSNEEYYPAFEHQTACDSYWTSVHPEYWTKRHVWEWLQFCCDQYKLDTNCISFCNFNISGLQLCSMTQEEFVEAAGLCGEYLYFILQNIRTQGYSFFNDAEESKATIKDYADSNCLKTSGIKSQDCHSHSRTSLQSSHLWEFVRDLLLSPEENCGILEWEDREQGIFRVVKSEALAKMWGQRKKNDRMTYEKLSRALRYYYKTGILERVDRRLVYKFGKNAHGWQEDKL
Conditions: protein: recombinant; tags: N-terminal GST; dsDNA, one strand shown. The procedure, abridged: as §1

In a further assay the target is T12, ETV3 (Homo sapiens, UniProt P41162-2 1-143).
T12 sequence: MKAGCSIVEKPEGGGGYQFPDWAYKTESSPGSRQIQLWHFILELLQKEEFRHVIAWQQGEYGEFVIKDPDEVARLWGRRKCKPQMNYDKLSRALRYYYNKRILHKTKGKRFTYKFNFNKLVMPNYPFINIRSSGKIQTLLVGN
The note with it: protein: recombinant; tags: N-terminal GST; dsDNA, one strand shown. The procedure, abridged: as §1

The target in the next assay is ETV6 (Homo sapiens, UniProt P41212 1-452). Conditions: protein: recombinant; tags: N-terminal GST; dsDNA, one strand shown. The method in brief:
as §1

ELF4, sequence (Q99607 whole entry): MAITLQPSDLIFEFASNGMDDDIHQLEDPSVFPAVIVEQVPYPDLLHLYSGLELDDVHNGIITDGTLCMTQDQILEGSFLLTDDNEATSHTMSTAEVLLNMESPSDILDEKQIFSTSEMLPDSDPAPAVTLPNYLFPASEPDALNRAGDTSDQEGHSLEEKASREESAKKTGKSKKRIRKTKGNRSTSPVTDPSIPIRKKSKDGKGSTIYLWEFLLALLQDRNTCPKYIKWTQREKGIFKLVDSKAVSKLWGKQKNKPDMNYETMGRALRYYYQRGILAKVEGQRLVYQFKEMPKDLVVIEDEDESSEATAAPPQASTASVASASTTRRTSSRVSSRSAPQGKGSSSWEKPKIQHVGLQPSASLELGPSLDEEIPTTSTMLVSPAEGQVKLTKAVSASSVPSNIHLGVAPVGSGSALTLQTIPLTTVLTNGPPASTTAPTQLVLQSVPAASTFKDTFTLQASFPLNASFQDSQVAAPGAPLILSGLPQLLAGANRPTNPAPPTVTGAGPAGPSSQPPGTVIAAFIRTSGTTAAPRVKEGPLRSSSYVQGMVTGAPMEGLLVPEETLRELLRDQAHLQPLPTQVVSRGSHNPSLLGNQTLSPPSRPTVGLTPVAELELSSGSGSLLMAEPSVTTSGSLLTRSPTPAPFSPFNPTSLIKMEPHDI
HSF1, sequence (Q00613 whole entry): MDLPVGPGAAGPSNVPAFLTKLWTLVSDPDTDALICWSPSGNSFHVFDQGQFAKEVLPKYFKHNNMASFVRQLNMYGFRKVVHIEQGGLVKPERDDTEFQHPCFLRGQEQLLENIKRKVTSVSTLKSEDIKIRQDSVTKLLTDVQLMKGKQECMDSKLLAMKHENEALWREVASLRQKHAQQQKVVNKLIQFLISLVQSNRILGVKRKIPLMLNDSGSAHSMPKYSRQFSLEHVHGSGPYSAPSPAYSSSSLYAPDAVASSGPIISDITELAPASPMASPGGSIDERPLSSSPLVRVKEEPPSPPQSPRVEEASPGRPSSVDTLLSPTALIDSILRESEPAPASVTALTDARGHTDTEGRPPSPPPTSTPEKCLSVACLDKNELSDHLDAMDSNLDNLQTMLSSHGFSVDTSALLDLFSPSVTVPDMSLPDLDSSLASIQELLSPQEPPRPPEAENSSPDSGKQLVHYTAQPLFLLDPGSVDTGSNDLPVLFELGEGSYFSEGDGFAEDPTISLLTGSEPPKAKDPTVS
ETV6, sequence (P41212 whole entry): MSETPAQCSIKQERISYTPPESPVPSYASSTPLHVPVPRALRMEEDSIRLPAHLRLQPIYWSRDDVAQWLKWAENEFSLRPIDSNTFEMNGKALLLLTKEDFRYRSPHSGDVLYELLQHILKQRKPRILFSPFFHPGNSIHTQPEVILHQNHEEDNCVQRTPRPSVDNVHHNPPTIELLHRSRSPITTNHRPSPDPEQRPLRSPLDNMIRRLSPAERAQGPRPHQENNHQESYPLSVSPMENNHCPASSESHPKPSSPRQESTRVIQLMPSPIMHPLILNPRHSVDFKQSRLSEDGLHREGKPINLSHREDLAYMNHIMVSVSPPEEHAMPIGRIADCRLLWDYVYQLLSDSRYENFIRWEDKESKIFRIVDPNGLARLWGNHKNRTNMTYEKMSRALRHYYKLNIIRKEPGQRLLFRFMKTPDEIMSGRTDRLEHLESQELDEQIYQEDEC
CRX, sequence (O43186 whole entry): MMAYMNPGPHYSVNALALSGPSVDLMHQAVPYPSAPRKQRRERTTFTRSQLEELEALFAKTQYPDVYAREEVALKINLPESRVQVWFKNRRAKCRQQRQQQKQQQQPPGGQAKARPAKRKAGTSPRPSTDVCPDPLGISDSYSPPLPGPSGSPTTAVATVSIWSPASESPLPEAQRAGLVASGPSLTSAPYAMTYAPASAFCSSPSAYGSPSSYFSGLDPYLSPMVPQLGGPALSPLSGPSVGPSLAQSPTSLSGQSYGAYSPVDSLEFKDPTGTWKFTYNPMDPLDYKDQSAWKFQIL

TCCCTC: the binding signal in the assay with FEV is 1.56 fold enrichment (6-mer frequency, TF over GST control); in the assay with ETV5, 1.43 fold enrichment (6-mer frequency, TF over GST control); with HSF1, 1.38 fold enrichment (6-mer frequency, TF over GST control); in the assay with SPIC it was 1.35 fold enrichment (6-mer frequency, TF over GST control); in the assay with ELF4 it was 1.7 fold enrichment (6-mer frequency, TF over GST control); with ELK4 it was 1.78 fold enrichment (6-mer frequency, TF over GST control). Further, the binding signal with ETV2 is 1.43 fold enrichment (6-mer frequency, TF over GST control); in the assay with ELF3, 1.43 fold enrichment (6-mer frequency, TF over GST control); with CRX, 1.41 fold enrichment (6-mer frequency, TF over GST control); with ETV1, 1.43 fold enrichment (6-mer frequency, TF over GST control); in the assay with ERF, 1.46 fold enrichment (6-mer frequency, TF over GST control); with ETV3L, 1.41 fold enrichment (6-mer frequency, TF over GST control). Further, the binding signal with ETS2 is 1.49 fold enrichment (6-mer frequency, TF over GST control); with SPDEF, 1.4 fold enrichment (6-mer frequency, TF over GST control); with ETV7 it was 1.4 fold enrichment (6-mer frequency, TF over GST control); with ELF5, 1.53 fold enrichment (6-mer frequency, TF over GST control); with ETV3, 1.49 fold enrichment (6-mer frequency, TF over GST control); with ETV6, 1.43 fold enrichment (6-mer frequency, TF over GST control).
